Experimental data: PubChem BioAssay (Tox21)
Values without a mark were called inactive. Records with an inconclusive call do not appear. Entries that show only a call come without a potency. Active and inactive are the calls of the source. The call rests on the fitted dose curve; in most records, active means well fitted curve in the direction sought with a large enough effect in the repeat runs; inconclusive means weak or mixed curves; inactive means no such curve, though single readings can be large; an effect the other way counts as inactive or inconclusive.

What was measured:
[1] = Caspase-3/7 induction in HepG2 cells by small molecules, qHTS assay (AID 1346978); further: nearly all actives have a fitted effect of over 15% in size
How it was run: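 Wild-type HepG2 cells, 2,000/well, settled 5 hr at 37 C and 5% CO2, then compound-treated for 17 hr; caspase-3/7 activity read by luminescent Caspase-Glo 3/7 after 30 min at room temperature.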

[2] = Caspase-3/7 induction in CHO-K1 cells by small molecules, qHTS cell viability counter screen (AID 1346979); further: nearly all actives have a fitted effect of over 35% in size
How it was run: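 Cytotoxicity counter screen: CellTiter-Fluor added to compound-treated wild-type CHO-K1 cells at 16 h (37C, 5% CO2), fluorescence measured 1 h later; same wells as caspase-3/7 measurement.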

[3] = Caspase-3/7 induction in CHO-K1 cells by small molecules, qHTS assay (AID 1346980); further: nearly all actives have a fitted effect of over 15% in size
How it was run: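 Wild-type CHO-K1 cells exposed to compounds for 17hr at 37 C, 5% CO2. Caspase-3/7 activity then measured by Caspase-Glo 3/7 luminescence after 30min at room temperature.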

[4] = Caspase-3/7 induction in HepG2 cells by small molecules, qHTS cell viability counter screen (AID 1346981); further: series mostly up to about 92 µM; nearly all actives have a fitted effect of over 30% in size
How it was run: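 Wild-type HepG2 cells (2,000/well) were allowed to settle for 5 hr at 37 C, 5% CO2, then dosed with compounds in DMSO by pin transfer. After 16 hr at 37 C, CellTiter-Fluor was added and fluorescence read 1 hr later.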

[5] = target: Nuclear receptor subfamily 1 group I member 2 (Homo sapiens) (UniProt O75469); test: Human pregnane X receptor (PXR) small molecule agonists, qHTS assay (AID 1346982); further: nearly all actives have a fitted effect of over 35% in size; further: potency means the concentration at half of the fitted maximal effect
Chain of Nuclear receptor subfamily 1 group I member 2 (Homo sapiens) (O75469 whole entry, looked up): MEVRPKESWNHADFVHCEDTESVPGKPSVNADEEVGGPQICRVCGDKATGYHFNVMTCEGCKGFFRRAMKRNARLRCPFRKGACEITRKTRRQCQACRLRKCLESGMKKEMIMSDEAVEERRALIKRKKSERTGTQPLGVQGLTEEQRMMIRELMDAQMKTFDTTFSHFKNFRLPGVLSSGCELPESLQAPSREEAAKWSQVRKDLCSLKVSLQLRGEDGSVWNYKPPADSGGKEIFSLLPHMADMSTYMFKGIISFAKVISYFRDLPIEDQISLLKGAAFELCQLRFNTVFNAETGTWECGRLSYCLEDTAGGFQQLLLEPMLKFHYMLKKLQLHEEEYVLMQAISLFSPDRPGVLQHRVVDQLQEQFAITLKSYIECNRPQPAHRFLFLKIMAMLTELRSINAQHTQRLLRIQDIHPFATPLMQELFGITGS
How it was run: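 PXR-Luc HepG2 cells (CYP3A4 promoter-driven luciferase) were seeded in medium with 5% charcoal-stripped FBS, left 5 hr at 37 C, then exposed to compounds in DMSO for 24 hr. Luminescence was read after ONE-Glo addition.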

[6] = target: Cytochrome P450 2D6 (Homo sapiens) (UniProt P10635); test: Cytochrome P450 Family 2 Subfamily D Member 6 (CYP2D6) small molecule antagonists: luciferase reporter qHTS assay (AID 1671196); further: nearly all actives have a fitted effect of over 50% in size; further: potency means the concentration at half of the fitted maximal effect
Chain of Cytochrome P450 2D6 (Homo sapiens) (P10635 whole entry, looked up): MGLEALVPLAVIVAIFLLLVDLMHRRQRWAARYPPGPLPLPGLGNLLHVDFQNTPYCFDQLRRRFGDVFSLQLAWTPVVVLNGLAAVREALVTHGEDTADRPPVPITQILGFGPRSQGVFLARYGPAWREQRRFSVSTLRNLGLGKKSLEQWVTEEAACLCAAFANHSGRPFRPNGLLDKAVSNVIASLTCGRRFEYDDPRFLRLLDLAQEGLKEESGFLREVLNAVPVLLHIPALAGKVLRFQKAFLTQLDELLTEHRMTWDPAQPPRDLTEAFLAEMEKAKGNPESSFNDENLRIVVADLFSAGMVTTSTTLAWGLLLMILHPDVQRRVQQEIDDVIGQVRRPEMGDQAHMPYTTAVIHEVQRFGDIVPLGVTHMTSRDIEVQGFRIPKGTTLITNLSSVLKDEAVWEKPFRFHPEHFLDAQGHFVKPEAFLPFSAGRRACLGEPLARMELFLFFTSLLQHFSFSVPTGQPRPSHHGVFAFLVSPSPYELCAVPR
How it was run: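 CYP2D6 enzyme–substrate mix was held with compound for 10 min at room temperature, then NADPH regeneration solution was added and the reaction ran 1 h at room temperature. Luciferin product was detected by luminescence after 20 min with detection reagent.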

[7] = target: Cytochrome P450 2C19 (Homo sapiens) (UniProt P33261); test: Cytochrome P450 Family 2 Subfamily C Member 19 (CYP2C19) small molecule antagonists: luciferase reporter qHTS assay (AID 1671197); further: nearly all actives have a fitted effect of over 65% in size; further: potency means the concentration at half of the fitted maximal effect
Chain of Cytochrome P450 2C19 (Homo sapiens) (P33261 whole entry, looked up): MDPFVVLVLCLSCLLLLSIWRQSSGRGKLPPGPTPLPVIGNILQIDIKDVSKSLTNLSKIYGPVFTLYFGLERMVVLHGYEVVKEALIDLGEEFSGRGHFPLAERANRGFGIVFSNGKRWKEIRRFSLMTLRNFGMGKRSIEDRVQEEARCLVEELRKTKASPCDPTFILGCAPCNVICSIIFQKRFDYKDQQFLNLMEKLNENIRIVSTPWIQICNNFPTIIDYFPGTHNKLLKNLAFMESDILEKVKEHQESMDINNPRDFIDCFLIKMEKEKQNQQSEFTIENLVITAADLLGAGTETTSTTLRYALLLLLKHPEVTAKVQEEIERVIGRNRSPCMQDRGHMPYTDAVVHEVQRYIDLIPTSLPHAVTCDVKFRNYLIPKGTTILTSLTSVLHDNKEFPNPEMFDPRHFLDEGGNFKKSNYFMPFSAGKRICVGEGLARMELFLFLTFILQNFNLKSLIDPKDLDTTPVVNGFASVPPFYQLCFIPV
How it was run: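 P450-Glo CYP2C19 screening system; proluciferin substrate; DMSO compound stocks; 10 min RT preincubation; NADPH regeneration, 1 h at 37C; luciferin detection reagent, 20 min RT; luminescence as RLU.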

[8] = target: Cytochrome P450 2C9 (Homo sapiens) (UniProt P11712); test: Cytochrome P450 Family 2 Subfamily C Member 9 (CYP2C9) small molecule antagonists: luciferase reporter qHTS assay (AID 1671198); further: nearly all actives have a fitted effect of over 50% in size; further: potency means the concentration at half of the fitted maximal effect
Chain of Cytochrome P450 2C9 (Homo sapiens) (P11712 whole entry, looked up): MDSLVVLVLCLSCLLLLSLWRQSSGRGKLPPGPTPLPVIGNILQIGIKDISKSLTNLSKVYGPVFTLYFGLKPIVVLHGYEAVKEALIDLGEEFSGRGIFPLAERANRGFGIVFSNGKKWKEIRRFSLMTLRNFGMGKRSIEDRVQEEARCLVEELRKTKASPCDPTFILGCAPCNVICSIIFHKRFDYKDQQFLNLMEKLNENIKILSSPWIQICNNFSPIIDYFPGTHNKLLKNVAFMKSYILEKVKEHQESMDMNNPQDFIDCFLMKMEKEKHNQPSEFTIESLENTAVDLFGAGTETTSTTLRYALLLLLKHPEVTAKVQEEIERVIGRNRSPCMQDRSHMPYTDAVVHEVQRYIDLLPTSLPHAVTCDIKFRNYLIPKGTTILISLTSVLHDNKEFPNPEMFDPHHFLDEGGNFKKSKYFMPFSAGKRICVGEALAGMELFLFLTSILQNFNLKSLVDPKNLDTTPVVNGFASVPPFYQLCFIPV
How it was run: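 P450-Glo proluciferin substrate with CYP2C9 enzyme; 10 min RT preincubation, then NADPH regeneration 1 h at 37C; luciferin detection reagent 20 min RT, luminescence in relative luminescence units.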

[9] = target: Voltage-gated inwardly rectifying potassium channel KCNH2 (Homo sapiens) (UniProt Q12809); test: Human Ether-a-go-go-Related Gene (hERG) channel small molecule antagonists: fluorescence cell-based qHTS assay (AID 1671200); further: nearly all actives have a fitted effect of over 50% in size; further: potency means the concentration at half of the fitted maximal effect
Chain of Voltage-gated inwardly rectifying potassium channel KCNH2 (Homo sapiens) (Q12809 whole entry, looked up): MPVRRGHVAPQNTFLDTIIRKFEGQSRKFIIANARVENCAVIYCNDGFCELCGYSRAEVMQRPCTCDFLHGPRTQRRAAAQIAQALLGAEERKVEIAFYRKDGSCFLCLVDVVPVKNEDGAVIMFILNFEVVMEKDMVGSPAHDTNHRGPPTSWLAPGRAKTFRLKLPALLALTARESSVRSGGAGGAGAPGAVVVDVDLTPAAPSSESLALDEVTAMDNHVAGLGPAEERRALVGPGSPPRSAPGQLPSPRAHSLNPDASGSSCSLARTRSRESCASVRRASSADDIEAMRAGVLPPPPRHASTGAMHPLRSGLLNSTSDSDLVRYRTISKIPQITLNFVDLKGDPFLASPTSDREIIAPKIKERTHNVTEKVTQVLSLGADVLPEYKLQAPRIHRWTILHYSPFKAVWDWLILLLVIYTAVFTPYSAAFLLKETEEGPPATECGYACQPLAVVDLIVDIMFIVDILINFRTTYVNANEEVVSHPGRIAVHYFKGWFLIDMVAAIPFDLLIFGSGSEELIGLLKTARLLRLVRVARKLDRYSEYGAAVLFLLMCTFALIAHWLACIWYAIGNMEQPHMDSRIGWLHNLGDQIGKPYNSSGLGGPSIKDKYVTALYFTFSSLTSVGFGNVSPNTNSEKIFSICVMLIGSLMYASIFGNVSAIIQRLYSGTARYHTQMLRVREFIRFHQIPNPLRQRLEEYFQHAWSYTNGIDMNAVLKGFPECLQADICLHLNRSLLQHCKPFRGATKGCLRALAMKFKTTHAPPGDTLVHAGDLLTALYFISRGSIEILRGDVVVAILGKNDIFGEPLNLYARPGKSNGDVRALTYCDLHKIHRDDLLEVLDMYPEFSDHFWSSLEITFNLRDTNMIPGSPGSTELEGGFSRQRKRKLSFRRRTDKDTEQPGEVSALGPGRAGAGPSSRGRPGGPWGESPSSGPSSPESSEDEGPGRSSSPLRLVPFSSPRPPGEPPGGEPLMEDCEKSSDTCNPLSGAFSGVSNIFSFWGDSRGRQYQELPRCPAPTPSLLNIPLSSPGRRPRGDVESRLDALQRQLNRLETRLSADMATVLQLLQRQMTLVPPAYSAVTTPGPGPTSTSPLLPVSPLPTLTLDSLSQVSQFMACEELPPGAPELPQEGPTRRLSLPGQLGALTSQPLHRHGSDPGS
How it was run: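 Thallium flux as potassium surrogate: FluxOR II dye loaded 1 h at room temperature into hERG-expressing U2OS cells, then stimulus buffer added after 10 min. Kinetic 480 nm excitation/540 nm emission read, 2 min.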

[10] = target: Cytochrome P450 1A2 (Homo sapiens) (UniProt P05177); test: Cytochrome P450 Family 1 Subfamily A Member 2 (CYP1A2) small molecule antagonists: luciferase reporter qHTS assay (AID 1671199); further: nearly all actives have a fitted effect of over 50% in size; further: potency means the concentration at half of the fitted maximal effect
Chain of Cytochrome P450 1A2 (Homo sapiens) (P05177 whole entry, looked up): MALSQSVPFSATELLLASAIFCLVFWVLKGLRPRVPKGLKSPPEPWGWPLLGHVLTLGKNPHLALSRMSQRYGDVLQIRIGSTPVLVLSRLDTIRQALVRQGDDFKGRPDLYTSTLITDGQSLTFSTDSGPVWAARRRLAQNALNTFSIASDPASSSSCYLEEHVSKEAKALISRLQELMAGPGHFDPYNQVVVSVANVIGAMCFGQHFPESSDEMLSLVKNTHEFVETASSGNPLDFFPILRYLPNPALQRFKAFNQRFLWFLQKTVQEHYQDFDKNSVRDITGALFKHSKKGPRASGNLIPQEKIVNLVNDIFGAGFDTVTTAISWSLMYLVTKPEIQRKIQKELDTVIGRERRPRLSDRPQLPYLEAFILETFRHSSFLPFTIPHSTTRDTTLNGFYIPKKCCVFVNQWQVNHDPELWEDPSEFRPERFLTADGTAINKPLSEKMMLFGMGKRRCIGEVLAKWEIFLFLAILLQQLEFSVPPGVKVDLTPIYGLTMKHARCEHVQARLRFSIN
How it was run: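 Human CYP1A2 activity measured with a P450-Glo proluciferin substrate; compounds in DMSO preincubated 10 min at room temperature with enzyme-substrate mix, then NADPH regeneration system added for 1 h. Luciferin detection reagent, 20 min, luminescence read.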

[11] = target: Cytochrome P450 3A4 (Homo sapiens) (UniProt P08684); test: Cytochrome P450 Family 3 Subfamily A Member 4 (CYP3A4) small molecule antagonists: luciferase reporter qHTS assay (AID 1671201); further: nearly all actives have a fitted effect of over 50% in size; further: potency means the concentration at half of the fitted maximal effect
Chain of Cytochrome P450 3A4 (Homo sapiens) (P08684 whole entry, looked up): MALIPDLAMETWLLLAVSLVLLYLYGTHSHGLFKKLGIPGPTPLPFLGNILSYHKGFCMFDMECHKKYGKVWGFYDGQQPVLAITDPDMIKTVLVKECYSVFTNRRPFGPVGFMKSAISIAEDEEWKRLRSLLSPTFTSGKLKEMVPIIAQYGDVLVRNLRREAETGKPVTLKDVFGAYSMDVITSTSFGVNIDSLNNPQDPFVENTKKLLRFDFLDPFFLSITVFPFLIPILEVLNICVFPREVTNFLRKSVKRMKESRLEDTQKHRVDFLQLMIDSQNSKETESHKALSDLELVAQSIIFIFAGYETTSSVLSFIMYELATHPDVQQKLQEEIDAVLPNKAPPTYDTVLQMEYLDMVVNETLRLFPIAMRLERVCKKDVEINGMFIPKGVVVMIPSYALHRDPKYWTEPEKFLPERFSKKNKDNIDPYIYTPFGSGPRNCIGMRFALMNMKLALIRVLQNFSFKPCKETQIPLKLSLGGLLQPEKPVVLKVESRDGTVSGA
How it was run: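 Recombinant human CYP3A4 converts a proluciferin substrate to luciferin over 1 h at room temperature after NADPH regeneration solution is added (compound preincubated 10 min); detection reagent stops reaction, luminescence read 20 min later as relative units.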

[12] = target: Nuclear receptor subfamily 1 group I member 2 (Rattus norvegicus) (UniProt Q9R1A7); test: Rat pregnane X receptor (rPXR) activation by small molecules, qHTS assay (AID 1346983); conditions: rPXR luciferase reporter cells, One-Glo luminescence, 24 h; max activation: active compounds read high; further: nearly all actives have a fitted effect of over 20% in size
Chain of Nuclear receptor subfamily 1 group I member 2 (Rattus norvegicus) (Q9R1A7 whole entry, looked up): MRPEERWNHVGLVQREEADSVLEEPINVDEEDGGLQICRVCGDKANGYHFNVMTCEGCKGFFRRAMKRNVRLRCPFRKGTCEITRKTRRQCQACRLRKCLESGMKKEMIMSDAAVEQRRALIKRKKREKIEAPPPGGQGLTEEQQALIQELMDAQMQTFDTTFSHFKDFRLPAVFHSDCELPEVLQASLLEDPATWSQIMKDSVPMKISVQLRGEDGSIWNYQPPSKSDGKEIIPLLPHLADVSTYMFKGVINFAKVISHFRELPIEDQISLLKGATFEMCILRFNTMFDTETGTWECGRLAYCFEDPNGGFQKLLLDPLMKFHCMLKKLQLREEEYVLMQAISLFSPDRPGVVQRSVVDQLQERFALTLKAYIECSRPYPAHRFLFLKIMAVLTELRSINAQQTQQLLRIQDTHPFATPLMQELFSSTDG
How it was run: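 Cell-based rPXR activation assay: rPXR cells, 2,000 per well, rested 5hr at 37 C, then exposed to compounds in DMSO for 24 hr at 37 C. Luciferase activity read by One-Glo luminescence after 30 min at room temperature.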

[13] = target: Nuclear receptor subfamily 1 group I member 2 (Homo sapiens) (UniProt O75469); test: CYP3A4 induction through human pregnane X receptor (PXR) by small molecules, qHTS assay (AID 1346984); further: potency means the concentration at half of the fitted maximal effect; nearly all actives have a fitted effect of over 40% in size
How it was run: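 DPX-2 cells (HepG2 co-transfected with PXR and CYP3A4 promoter-luciferase) treated with compounds 24 h at 37C; luciferin-IPA CYP3A4 substrate 3uM final added for 3 h, then One-Glo; luminescence read. qHTS format.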

[14] = target: Nuclear receptor subfamily 1 group I member 2 (Homo sapiens) (UniProt O75469); test: Human pregnane X receptor (PXR) activation by small molecules, qHTS assay (AID 1346985); further: nearly all actives have a fitted effect of over 40% in size
How it was run: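 DPX-2 cells (HepG2 co-transfected with a PXR response element and a CYP3A4-promoter luciferase construct) were seeded at 2,000 per well, rested 5 hr at 37C, then exposed to DMSO-dissolved compounds for 24 hr. Activation was read as luciferase luminescence.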

Structure (SMILES) | outcome [1] | Potency [2] | Potency [3] | Potency [4] | Potency [5] | Potency [6] | Potency [7] | Potency [8] | Potency [9] | Potency [10] | Potency [11] | max activation [12] | Potency [13] | Potency [14]
CCCCCCCCCCCCCCCC(=O)OC/C=C(C)/C=C/C=C(C)/C=C/C1=C(C)CCCC1(C)C | inactive | inactive | inactive | inactive | 24.3 µM (active) | inactive | 39.9 µM (active) | 35.6 µM (active) | inactive |  |  |  |  | 
O=C1CCCCCO1 | inactive | inactive | inactive | inactive | inactive |  | inactive | inactive |  | 35.9 µM (active) | inactive |  |  | 
CCCCCCCCCC(=O)OCC | inactive | inactive | inactive | inactive | inactive | inactive | 56.4 µM (active) | inactive | inactive |  | inactive |  |  | 
O=C(O)C1CCC(C(=O)O)CC1 (stereo not drawn) | inactive | inactive | inactive | inactive | inactive |  | inactive | inactive | inactive | inactive | inactive |  |  | 
C[Si](C)O[Si](C)(C)O[Si](C)(C)O[Si](C)C | inactive | inactive | inactive | inactive | inactive | inactive | inactive |  | inactive | inactive |  |  |  | 
Nc1nc(CC(=O)O)cs1 | inactive | inactive | inactive | inactive | inactive | 28.3 µM (active) |  | inactive |  | inactive |  |  |  | 
CCCCCC/C=C/C=O | inactive | inactive | inactive | inactive | inactive | inactive | 71 µM (active) | 63.3 µM (active) | inactive | inactive | inactive |  |  | 
ClC(Cl)(Cl)c1ccc(C(Cl)(Cl)Cl)cc1 | inactive | inactive | inactive | inactive | inactive |  |  | 39.5 µM (active) | 6.85 µM (active) | 4.98 µM (active) | inactive |  |  | 
Cc1occc1S | inactive | inactive | inactive | inactive | 61.1 µM (active) | inactive | 56.4 µM (active) | 35.6 µM (active) |  | inactive | 28.3 µM (active) |  |  | 
CC(=O)SCc1ccco1 | inactive | inactive | inactive | inactive | inactive | inactive |  |  | inactive | inactive |  |  |  | 
O=[N+]([O-])c1cccc(Cl)c1Cl | inactive | inactive | inactive | inactive | inactive | inactive | inactive | inactive | inactive |  | inactive |  |  | 
C=C(C)C(=O)OCCOc1ccccc1 | inactive | inactive | inactive | inactive | inactive | inactive | 31.7 µM (active) | 35.6 µM (active) | inactive | 25.2 µM (active) | inactive |  |  | 
CN1CCC(=C2c3ccccc3CCc3sccc32)CC1 | inactive | inactive | inactive | inactive |  | 1.23 µM (active) | 8.71 µM (active) | inactive | 16.9 µM (active) | inactive | inactive | 0.0937% | 28.2 µM (active) | inactive
C=CCCCCCC | inactive | inactive | inactive | inactive | inactive | inactive |  | inactive | inactive | inactive | inactive |  |  | 
Cc1cccc(Oc2ccccc2)c1 | inactive | inactive | inactive | inactive | inactive | 34.7 µM (active) | 69.2 µM (active) |  | 13.5 µM (active) | 34.7 µM (active) | 34.7 µM (active) |  |  | 
CCCCCCCCCCCCCCC1CO1 (stereo not drawn) | inactive | inactive | inactive | inactive | inactive | inactive | inactive | inactive | inactive |  | inactive |  |  | 
COc1cc(C(C)(C)C)c(O)c(C(C)(C)C)c1 | inactive | inactive | inactive | inactive | inactive | inactive | 35.6 µM (active) | 22.4 µM (active) |  | 39.9 µM (active) | 35.6 µM (active) |  |  | 
CC(C)c1cccc(C(C)C)c1NC(=O)NS(=O)(=O)c1cc(C(C)(C)O)co1 | inactive | inactive | inactive | inactive | inactive | inactive | 11.2 µM (active) | 35.6 µM (active) |  |  | inactive |  |  | 
CCCCC(CC)(CO)CO | inactive | inactive | inactive | inactive | inactive | inactive | 56.4 µM (active) |  |  | inactive | inactive |  |  | 
N#CCc1cccc(C(F)(F)F)c1 | inactive | inactive | inactive | inactive | inactive | inactive | inactive | inactive |  |  | inactive |  |  | 
CC[C@H](C)[C@@H](C(=O)O)n1sc2ccccc2c1=O | inactive | inactive | inactive | inactive | inactive | inactive | inactive | inactive |  | 25.2 µM (active) | inactive |  |  | 
NCCCN(CCO)CCO | inactive | inactive | inactive | inactive | inactive |  | inactive | inactive | inactive |  | inactive |  |  | 
